Screening data: PubChem BioAssay, Center for Chemical Genomics, University of Michigan
The sample as a whole holds a higher share of hits than the screen did.
Dicer processing: inhibitors of Dicer pre-microRNA processing, primary screen, biochemical, cat-ELCCA, chemiluminescence; Endoribonuclease Dicer (Homo sapiens), Q9UPY3; cat-ELCCA pre-miR-21 Dicer processing; active compounds read high; z-score at 25 µM; hit rate 6% among 47,000; AID 1347074, 2019; in the data active means z-score above about 3, passing the limit was not always enough;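 further: plate controls were vehicle for no effect and no enzyme for full effect; higher signal means more uncleaved substrate so more Dicer inhibition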
The depositor's hits bear a star.

SMILES	Dicer processing
O=[N+]([O-])c1ccc(Oc2cncc(Cl)c2)c(-c2nnc(-c3ccc(Cl)cc3)o2)c1	0.09
CCOC(=O)NC(=S)NC(C)(C)C	-0.77
O=C(Nc1nc2ccccc2n1CCN1CCOCC1)c1cccc([N+](=O)[O-])c1	0.22
COc1ccc(O)c(C2=NN3C(C2)c2cccc(OC)c2OC3c2ccccc2F)c1 (stereo unspecified)	0.02
Cc1oc(-c2ccc(Cl)cc2)cc1C(=O)/C=C/N(C)C	0.59
CSc1c(CC(=O)Nc2ccccc2)n(C)c2ccccc12	3.7*
CCn1nc(C)cc1-c1n[nH]c(=S)n1-c1cccc(C(F)(F)F)c1	-0.19
COc1ccc(C2Nc3ccccc3-c3cc(C)nn32)cc1OC (stereo unspecified)	3
Cn1c(=O)c2c(nc(NCCc3ccccc3)n2Cc2ccccc2F)n(C)c1=O	-0.97
Cc1cc(N/C=C(\C#N)C(=O)c2cccs2)no1	-1.2
Clc1ccccc1CSc1nccc(-c2csc(-c3ccccc3)n2)n1	-0.09
Cn1c2c(c(=O)n(C)c1=O)CN(Cc1ccc(F)cc1)CN2	4.3*
CC(=O)Nc1cc(N2CCOCC2)c(F)cc1[N+](=O)[O-]	-1.3
O=C1OC(Nc2ccccc2SCc2ccccc2Cl)c2ccccc21 (stereo unspecified)	3.3*
CC1=C(C(=O)OCCc2ccccc2)C(c2ccccn2)C2=C(CCCC2=O)N1 (stereo unspecified)	1.4
O=C(NC1=NCCS1)c1cc2ccccc2o1	3.6*
COc1ccc(Cl)cc1NC(=O)C(=O)NCC1CCCO1 (stereo unspecified)	-0.43
CCOC(=O)c1c(C)oc2ccc(OCC(N)=O)cc12	3
O=C(O)c1ccccc1NC(C(=O)O)c1ccccc1 (stereo unspecified)	5.5*
NC(=S)N/N=C/c1c(Sc2ccc(Cl)cc2)nc2sccn12	0.34
COC(=O)c1ccc(CN(C)C)o1	5.8*
O=C(O)c1ccccc1SC(C(=O)O)c1ccccc1 (stereo unspecified)	0.18
CCOCCOC(=O)C1=C(C)NC2=C(C(=O)CCC2)C1c1coc2ccc(C)cc2c1=O (stereo unspecified)	0.34
CCOC(=O)C1=NOC2C(=O)N(c3ccc(OC)cc3)C(=O)C12 (stereo unspecified)	-0.1
O=C(Nc1ncccc1OCc1ccc(Cl)c(Cl)c1)Nc1cccc2ccccc12	-0.85
SMILES	Dicer processing
Cc1cccn2cc(-c3ccc(F)cc3)nc12	0.34
CC(=O)Nc1ccc(Br)cc1C(=O)c1nnc(N)s1	1.9
CN(C)c1ccc(NC2CC(=O)N(c3ccccc3)C2=O)cc1 (stereo unspecified)	-2.8
Oc1ccccc1-c1nc2ccccc2o1	-0.43
Fc1ccc(Cc2cn3cc(-c4ccccc4)nc3s2)cc1	0.05
CCn1cc(C(=O)O)c(=O)c2cc(F)c(N3CCN(S(=O)(=O)c4ccc(Cl)cc4)CC3)cc21	3.5*
O=C(O)c1ccc(S(=O)(=O)Nc2cccnc2)cc1	0.77
c1ccc(Cc2cn3cc(-c4ccccc4)nc3s2)cc1	-0.47
O=C(NC1CCS(=O)(=O)C1)c1ccc(Cl)cc1 (stereo unspecified)	-0.63
Fc1ccc(/C=N/NC(=S)N/N=C/c2ccc(F)cc2)cc1	47
COc1cc(C2C(C(=O)OCC3CCCO3)=C(C)NC3=C2C(=O)CCC3)ccc1OC(C)=O (stereo unspecified)	-0.23
COc1ccc(-c2cc(C(F)F)n3ncc(C(=O)N4CCSCC4)c3n2)cc1	3*
CC(C)(C)OC(=O)NCCN1C(=O)CC2(CCCC2)C1=O	-0.58
COc1cccc(-n2c(N)c(C#N)c3ccc([N+](=O)[O-])cc3c2=O)c1	-0.03
COc1ccc2[nH]c(C(=O)NCCSCc3ccc(F)cc3)cc2c1	0.67
c1ccc(-c2nc3ccccc3nc2-c2ccsc2)cc1	0.75
CCc1ccc(NS(C)(=O)=O)cc1	1.2
C=CCOc1ccc(C2c3c(oc4ccccc4c3=O)C(=O)N2c2ccccn2)cc1 (stereo unspecified)	4.1*
COC(=O)n1c(=O)oc2cc(Cl)ccc21	1.4
CCCCCCCNC1CC(=O)N(c2ccc(F)cc2)C1=O (stereo unspecified)	3.9*
CN(CCc1ccccn1)Cc1ccc(Cl)cc1	3.7*
O=C(c1nn2c(c1Cl)NC(c1ccco1)CC2C(F)(F)F)N1CCN(c2ccccc2)CC1 (stereo unspecified)	5.3*
O=C1c2cccc3c(Br)ccc(c23)C(=O)N1Cc1ccccc1	1.5
Cc1cc(NCCC(C)C)n2ncnc2n1	-0.71
CC(C)NC(=O)Oc1noc2cc(Cl)ccc12	-0.39
SMILES	Dicer processing
COc1ccc(C(=O)CC2(O)C(=O)Nc3ccccc32)cc1OC (stereo unspecified)	2.2
Cc1cccc(C2Nc3ccccc3NC3=C2C(=O)CC(c2ccccc2)C3)c1 (stereo unspecified)	1.3
COc1cccc(C2C(C(=O)OC3CCCC3)=C(C)NC3=C2C(=O)CC(c2ccccc2)C3)c1OC (stereo unspecified)	-0.47
O=C(O/N=C1\CCc2ccccc21)c1cccc(F)c1	0.02
CN(C)c1ccc(/C=C/c2nc3n(n2)C=COc2ccccc2-3)cc1	6.1*
CSc1n[nH]c(-c2ccccc2)c1C#N	0.6
CCOC(=O)c1c(N=Cc2ccccc2Cl)n[nH]c1C	-2.5
CCOc1cc(C2C(C#N)=C(N)Oc3c2c(C)nn3-c2ccccc2)ccc1O (stereo unspecified)	-7.3
COc1ccc(-c2nnc(SCc3ccc(Cl)cc3)o2)cc1	0.75
Cc1ccc(Nc2cc(C)nc3ccc(C)cc23)cc1	-0.61
O=C(CC1(O)C(=O)N(Cc2ccc(Cl)cc2)c2ccccc21)c1cccs1 (stereo unspecified)	0.52
CCOc1ccc(/C=C/c2nc(-c3cccc(C)c3)no2)cc1OCC	0.92
COc1ccc(S(=O)(=O)N2c3ccc(C)cc3C(C)=CC2(C)C)cc1	-1
CCNC(=O)c1c(C)nc2ccccn12	0
O=C1Nc2ccccc2/C1=C\C1CC2C=CC1C2 (stereo unspecified)	2.9
O=C(O)CCCCCCCC(=O)O	0.04
O=c1[nH]c(=O)n(CCO)c2nonc12	-0.84
CCCCc1nc(N2CCC(C)CC2)c(C#N)c2c1COC(C)(C)C2	-1.4
Cc1ccc(NC(=O)c2ccsc2)cc1NS(C)(=O)=O	-2.1
COc1ccc(NC(=O)Cn2cnc([N+](=O)[O-])n2)c(OC)c1	-0.56
O=C1CC(NCCc2ccc(Cl)cc2)C(=O)N1c1ccc(Br)cc1 (stereo unspecified)	4.6*
Cn1c(-c2ccc(F)cc2)cnc1NCc1ccccc1Cl	2.1
O=C1CSC(=O)N1c1ccc(Cl)cc1	-0.02
NC(=O)c1ccc(CC(=O)c2ccc(Cl)cc2)cc1	0.14
COc1ccc(-c2nc3c([nH]2)c(=O)n(C)c(=O)n3C)c(OC)c1	-0.42
